Compounds with a hit are over-represented: about 9.5% of the library has one in this group of screens.
HPGD inh: inhibitors of human 15-hydroxyprostaglandin dehydrogenase (HPGD). P15428. purified HPGD, NADH fluorescence kinetic, PGE2 substrate. Potency, µM, for inactives: at the top dose activity change, negative = inhibition, most hits filed as inhibitors. actives 4.3% (n = 150,000); active = well fitted inhibition curve with a large enough effect, not every such curve was filed as active; inconclusive = small, poorly fitted or top-dose-only effect, or another doubt; inactive = no such curve, though single readings can be large or run the other way
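NADH formation kinetics: reaction with 30 uM PGE2 and 1 mM NAD+ (final), 20 nM enzyme, Tris-HCl pH 8 with Tween 20, after 15 min compound preincubation at room temperature. Fluorescence change, last versus first of five reads.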
Tau FP inhib: inhibitors of human tau fibril formation; P10636; actives 0.39% (n = 280,000); AID 1468; K18 P301L tau heparin fibrillization, Alexa594 FP, 6 h; Potency, µM (series often up to 57.7 µM), without a hit: top-dose activity, negative = inhibition, hits mostly inhibitors; also: nearly all actives have a fitted effect of over 55% in size
Target sequence (P10636 561-689 P618L limits assumed): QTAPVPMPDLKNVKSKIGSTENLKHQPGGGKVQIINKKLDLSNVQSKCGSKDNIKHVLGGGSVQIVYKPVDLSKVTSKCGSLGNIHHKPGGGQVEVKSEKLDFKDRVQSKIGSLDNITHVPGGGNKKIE
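Steps: dispense K18 P301L tau (15 uM plus 0.24 uM Alexa 594 tracer, final) in pH 7 sodium acetate; add compound; add heparin (20 uM final); incubate 6 hr, 37 C; add ThT (30 uM final); after 1 hr ambient, read FP.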
Tau fibril ThT: tau fibrillization inhibition (ThT binding) | Potency, µM (highest dose often 57.4 µM), for the others: at the top dose activity, negative = inhibition, most hits filed as inhibitors | recombinant tau K18 P301L, heparin-induced fibrillization, ThT fluorescence | P10636 | actives 2.1% (n = 270,000); also: nearly all actives have a fitted effect of over 55% in size
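Aggregation was driven by heparin (20 uM final) acting on recombinant tau […] bearing P301L in 100 mM sodium acetate pH 7; fibrils were detected with Thioflavin T.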
Tau fluor cs: counter-screen for tau fibril formation inhibitors; tau K18 P301L (four-repeat tau fragment) Alexa594 fluorescence, heparin fibrillization; Potency, µM (doses to about 57.7 µM), for the others: at the top dose activity change, negative = decrease; actives 0.93% (n = 280,000); also: nearly all actives have a fitted effect of over 55% in size
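Human K18 P301L tau (15 uM unlabeled plus 0.24 uM Alexa 594-labeled, final) in 100 mM sodium acetate pH 7 was mixed with compound and 20 uM heparin and incubated 6 hr at 37 C.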
NPSR antagonist: blocks cAMP signaling of the human neuropeptide S receptor | Q6W5P4 | CHO-NPSR cells, cAMP TR-FRET, antagonist mode | Potency, µM (top dose mostly 38.3 µM), inactives show at the top dose activity change, negative = inhibition, usual class: inhibitors | actives 1% (n = 220,000) | AID 1461; also: nearly all actives have a fitted effect of over 50% in size
Target sequence (Q6W5P4 whole entry, looked up): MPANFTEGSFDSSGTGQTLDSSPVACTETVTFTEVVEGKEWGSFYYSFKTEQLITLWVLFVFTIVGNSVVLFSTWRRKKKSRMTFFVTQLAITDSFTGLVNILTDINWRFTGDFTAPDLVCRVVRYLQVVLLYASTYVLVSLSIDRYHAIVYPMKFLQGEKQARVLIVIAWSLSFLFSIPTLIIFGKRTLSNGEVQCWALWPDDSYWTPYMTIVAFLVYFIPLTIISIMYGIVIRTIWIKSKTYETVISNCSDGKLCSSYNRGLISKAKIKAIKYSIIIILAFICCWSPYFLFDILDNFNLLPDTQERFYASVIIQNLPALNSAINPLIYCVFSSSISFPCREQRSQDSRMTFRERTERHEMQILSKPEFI
ALDH1A1 block: inhibitors of human aldehyde dehydrogenase 1A1; P00352; Purified ALDH1A1, NADH fluorescence, propionaldehyde substrate; Potency, µM (highest dose often 75.3 µM), inactives show at the highest dose activity, negative = inhibition, most hits filed as inhibitors; actives 7.3% (n = 220,000); active = well fitted inhibition curve with a large enough effect, not every such curve was filed as active; inconclusive = small, poorly fitted or top-dose-only effect, or another doubt; inactive = no such curve, though single readings can be large or run the other way;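 also: plate controls were no enzyme wells and a reference inhibitor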
* = called active by the depositor; ? = inconclusive; . = no result given; [ ] = another dose, or the depositor's remark. Unless noted, calls follow the shape of the dose curve; as a rule, active = well fitted curve in the direction sought with a large enough effect; inconclusive = small, poorly fitted or top-dose-only effect, or another doubt; inactive = no such curve, though single readings can be large; an effect the other way counts as inactive or inconclusive. Unless noted, % is scaled to controls: 0 for no effect and ±100 for the full control effect; potency is read from the fitted curve at half-maximal effect.

SMILES	HPGD inh	Tau FP inhib	Tau fibril ThT	Tau fluor cs	NPSR antagonist	ALDH1A1 block
Cn1c(=O)cc(OCC(=O)NC2CCCCC2)c2ccccc21	-27.1%	-2.8%	-3.6%	1.9%	1.9%[46.1 µM]	?
CC(C)(CSc1ccccn1)NS(=O)(=O)c1ccc(Cl)cc1	-8.1%	6.7%	-3.1%	-12.0%	-5.0%	10µM*
O=C(Cn1ncc(N2CCOCC2)c(Cl)c1=O)c1ccc(Cl)cc1	.	-3.0%	-8.3%	-5.1%	7.7%	-6.6%
CCOC(=O)c1c(C)[nH]c(C(=O)COC(=O)C2(C)CC2(Cl)Cl)c1C (stereo unspecified)	-15.0%	-2.3%	-23.6%	-20.7%	?	?
Cc1nn(-c2ccccc2)c2c1C(=O)N(c1ccccc1)C(=O)C(C)(C)C2	-20.5%	3.9%	2.0%	-4.1%	-7.4%[46.1 µM]	12.6µM*
COC(=O)c1cc(C(=O)OC)cc(N2C(=O)CC(NNC(=O)c3ccccc3Br)C2=O)c1 (stereo unspecified)	-12.3%	7.7%	3.0%	-3.1%	-13.9%[46.1 µM]	-15.9%
CC(C)Cc1csc(NC(=O)c2ccc(F)cc2)c1C(=O)O	25.1µM*	5.7%	-13.5%	-11.5%	-18.4%	3.0%
O=C(CSc1ccc(-c2cccs2)nn1)N1CCCCC1	3.55µM*	0.0%	-1.9%	1.2%	-12.1%[46.1 µM]	?
Cc1cccc2sc(NNC(=O)c3cc(=O)c4ccccc4o3)nc12	.	-8.3%	6.31µM*	?	-7.6%	-1.8%
CC(C)[C@@H](CC(=O)N[C@@H]1CCCC[C@H]1C(=O)N[C@H](CC(=O)N[C@@H](CCC(=O)O)CC(=O)O)Cc1c[nH]c2ccccc12)NC(=O)C[C@H](Cc1c[nH]c2ccccc12)NC(=O)[C@@H]1CNCC[C@H]1N	-5.2%	-7.2%	-13.7%	-8.7%	.	-4.4%
Cc1cc(C(F)(F)F)nn1CC(=O)NNC(=S)Nc1cccc(Cl)c1	-4.7%	-3.6%	1.9%	-1.8%	5.0%[46.1 µM]	20µM*
CC(=O)C(Cl)C(=O)Nc1ccccc1 (stereo unspecified)	.	?	25.1µM*	-15.0%	3.3%	1.26µM*
CN(C)c1ccc(NC(=O)c2ccc3nsnc3c2)cc1	-14.7%	5.0%	7.94µM*	-29.5%	-15.7%[46.1 µM]	?
Cc1onc(-c2ccccc2Cl)c1C(=O)OCN1C(=O)c2ccccc2C1=O	11.2µM*	-10.0%	-9.5%	-12.2%	-15.8%[46.1 µM]	-0.8%
O=c1[nH]n2c(=O)c3c([nH]c2c1N=Nc1cccc(Cl)c1)CCCC3	15.8µM*	-5.8%	2.82µM*	?	10µM*	-1.8%
CCOC(=O)C1=NN(c2ccccc2C)C2=NC(C)=C(C(=O)OC)C(c3cccs3)N12 (stereo unspecified)	-16.3%	1.9%	-4.5%	1.6%	-27.5%	0.7%
Cc1ccc(C(=O)NCC(c2ccco2)S(=O)(=O)c2ccc(Cl)cc2)cc1C (stereo unspecified)	.	-11.5%	-15.8%	-24.0%	.	.
CC1CC(O)C(C)CN1 (stereo unspecified)	.	-4.3%	-3.2%	-6.8%	11.4%	.
COc1cc(C#N)ccc1OCC(=O)Nc1cccc(S(=O)(=O)N2CCCC2)c1	.	-4.8%	-4.8%	-22.3%	-0.3%	12.6µM*
CCN(CC(=O)Nc1ccc(C(C)=O)cc1)CC(=O)Nc1ccccc1C(F)(F)F	.	-0.2%	-4.2%	-17.0%	-10.6%	10µM*
C=CCOC(=O)[C@H](O)[C@@H](O)C(=O)OCC=C	-2.9%	6.8%	2.8%	1.4%	.	0.4%
COc1ccccc1CNc1cc(C)nc2nc(-c3ccc(C)cc3)nn12	.	0.1%	0.1%	6.1%	.	.
COC(=O)NC/C=C\c1nc(CCCO)co1	.	0.0%[11.6 µM]	-4.8%[11.5 µM]	-6.1%[11.6 µM]	.	-9.1%[13.5 µM]
NC(=S)Nc1cc2ccccc2c2ccccc12	-8.0%	1.1%	-19.2%	-17.6%	12.1%[46.1 µM]	0.398µM*
CC(C)Oc1cccc(C(=O)NC(=S)Nc2cccc(C(F)(F)F)c2)c1	-21.9%	?	-14.3%	-24.5%	-23.8%[46.1 µM]	17.8µM*
Cn1c(C(O)C(O)c2ccccc2)nc2ccccc21 (stereo unspecified)	.	-3.3%	0.7%	2.2%	5.9%	11.2%
COc1ccccc1-c1nn2c(=O)cc(CN3CCN(C(=O)Nc4ccc(C)cc4Cl)CC3)nc2s1	.	1.4%	-14.1%	0.5%	.	.
COc1cccc(C2CC(c3c(-c4ccccc4)c4cc(Cl)ccc4[nH]c3=O)=NN2S(C)(=O)=O)c1OC (stereo unspecified)	-21.7%	-1.8%	-12.2%	?	-19.0%[46.1 µM]	5.01µM*

High-throughput results deposited in PubChem BioAssay by National Center for Advancing Translational Sciences (NCATS).
